# Measured values from PubChem BioAssay (NCATS).
# Several values for one entry are separate records, joined by “and”; a condition that tells them apart may be missing. Equal entries are not always repeated. Inconclusive results are not listed. Where a call stands in place of a potency, no number is given. A structure can be active in one record and inactive in another. Activity calls are given as the source filed them. Calls come from the whole dose curve; as a rule, active = well fitted curve in the direction sought with a large enough effect; inconclusive = small, poorly fitted or top-dose-only effect, or another doubt; inactive = no such curve, though single readings can be large; an effect the other way counts as inactive or inconclusive.
# Tests used:
# [1] = target: Glutathione peroxidase 1 (Homo sapiens) (UniProt P07203); test: Primary qHTS Assay for Inhibitors of Recombinant Selenoprotein Glutathione Peroxidase 1 (GPX1) (AID 1845191); note: nearly all actives have a fitted effect of over 65% in size
# Chain of Glutathione peroxidase 1 (Homo sapiens) (P07203 whole entry, looked up): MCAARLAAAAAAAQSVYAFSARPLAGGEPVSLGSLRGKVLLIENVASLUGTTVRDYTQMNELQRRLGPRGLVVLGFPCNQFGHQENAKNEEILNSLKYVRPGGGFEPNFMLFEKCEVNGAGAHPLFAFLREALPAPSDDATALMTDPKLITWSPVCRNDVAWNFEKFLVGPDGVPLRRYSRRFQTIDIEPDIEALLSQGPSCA
# How it was run: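 GR-coupled readout: NADPH consumption tracked by fluorescence, ex 340/em 450 nm, at t=0 and after 15 min at RT. Final mix 10 nM GPX1, 1 mM GSH, 0.5 mM CHP, 0.5 mM NADPH, 100 nM GR, 0.01% BSA, following 30 min enzyme–compound preincubation.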
# [2] = target: Phospholipid hydroperoxide glutathione peroxidase GPX4 (Homo sapiens) (UniProt P36969); test: Primary qHTS Assay for Inhibitors of Recombinant Selenoprotein Glutathione Peroxidase 4 (GPX4) (AID 1845192); note: nearly all actives have a fitted effect of over 65% in size; note: potency is the fitted concentration of half-maximal effect
# Chain of Phospholipid hydroperoxide glutathione peroxidase GPX4 (Homo sapiens) (P36969 whole entry, looked up): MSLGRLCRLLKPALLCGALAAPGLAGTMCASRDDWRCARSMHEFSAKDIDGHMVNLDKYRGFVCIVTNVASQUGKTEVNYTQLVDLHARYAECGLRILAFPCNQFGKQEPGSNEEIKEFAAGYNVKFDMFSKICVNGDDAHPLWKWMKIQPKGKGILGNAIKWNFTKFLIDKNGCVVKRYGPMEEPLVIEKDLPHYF
# How it was run: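 Steps: GPX4 plus compound, 30 min RT; add GR/GSH/NADPH master mix; start with cumene hydroperoxide; read 340/450 nm fluorescence at 0 and 15 min. Finals were 200 nM GPX4, 1 mM GSH, 0.5 mM CHP, 0.5 mM NADPH, 100 nM GR.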
# [3] = Quantitative High-Throughput drug screen in 47 multiple myeloma cell lines against the NCATS MIPE library collection: EJM_DSMZ cell viability assay (AID 1918926; note: nearly all actives have a fitted effect of over 30% in size; note: potency is the fitted concentration of half-maximal effect)
# How it was run: (§1)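 CellTiter-Glo luminescence (ATP) after 48 h compound exposure, 37C/5% CO2; 500 cells/well; MIPE 4.0 approved/investigational drugs pinned in; DMSO = 100%, media only = 0% viability.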
# [4] = Quantitative High-Throughput drug screen in 47 multiple myeloma cell lines against the NCATS MIPE library collection: ARP1_JJKsccF8 cell viability assay (AID 1918928; note: nearly all actives have a fitted effect of over 40% in size; note: potency is the fitted concentration of half-maximal effect)
# How it was run: (§2)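 500 cells/well; MIPE 4.0 library pinned in; 48 h, 37 °C, 5% CO2; CellTiter-Glo ATP luminescence. Controls: DMSO = 100% viability, medium only = 0%.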
# [5] = Quantitative High-Throughput drug screen in 47 multiple myeloma cell lines against the NCATS MIPE library collection: ARD_JJKsccE7 cell viability assay (AID 1918929; note: potency is the fitted concentration of half-maximal effect)
# How it was run: as §1
# [6] = Quantitative High-Throughput drug screen in 47 multiple myeloma cell lines against the NCATS MIPE library collection: Karpas417_ECACC cell viability assay (AID 1918961); conditions: Karpas417 myeloma viability, CellTiter-Glo ATP luminescence, 48 h; viability (% of DMSO): at 45.8 µM (top of the series); note: potency is the fitted concentration of half-maximal effect
# How it was run: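 Viability readout: CellTiter-Glo luminescence following 5 min room-temperature incubation with reagent. Prior exposure: 48 h, 37C, humidified 5% CO2, 500 cells per well.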
# [7] = Quantitative High-Throughput drug screen in 47 multiple myeloma cell lines against the NCATS MIPE library collection: KHM11_PLB cell viability assay (AID 1918962); note: nearly all actives have a fitted effect of over 35% in size; note: potency is the fitted concentration of half-maximal effect
# How it was run: (§3)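 We plated 500 myeloma cells per well, pinned in MIPE 4.0 compounds, and incubated for 48 hours at 37C. ATP was then quantified with CellTiter-Glo, with DMSO and media-only wells defining 100% and 0%.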
# [8] = Quantitative High-Throughput drug screen in 47 multiple myeloma cell lines against the NCATS MIPE library collection: Delta47_JCRB cell viability assay (AID 1918925; note: nearly all actives have a fitted effect of over 45% in size; note: potency is the fitted concentration of half-maximal effect)
# How it was run: as §1
# [9] = Quantitative High-Throughput drug screen in 47 multiple myeloma cell lines against the NCATS MIPE library collection: AMO1_DSMZ cell viability assay (AID 1918927; note: nearly all actives have a fitted effect of over 30% in size; note: potency is the fitted concentration of half-maximal effect)
# How it was run: as §1
# [10] = Quantitative High-Throughput drug screen in 47 multiple myeloma cell lines against the NCATS MIPE library collection: JIM3_ECACC cell viability assay (AID 1918963; note: nearly all actives have a fitted effect of over 35% in size; note: potency is the fitted concentration of half-maximal effect)
# How it was run: as §3
# [11] = Quantitative High-Throughput drug screen in 47 multiple myeloma cell lines against the NCATS MIPE library collection: Karpas620_DSMZ cell viability assay (AID 1918959); note: nearly all actives have a fitted effect of over 30% in size; note: potency is the fitted concentration of half-maximal effect
# How it was run: as §3
# [12] = Quantitative High-Throughput drug screen in 47 multiple myeloma cell lines against the NCATS MIPE library collection: KMM1_JCRB cell viability assay (AID 1918960); note: nearly all actives have a fitted effect of over 30% in size; note: potency is the fitted concentration of half-maximal effect
# How it was run: as §2
# [13] = Quantitative High-Throughput drug screen in 47 multiple myeloma cell lines against the NCATS MIPE library collection: JIM1_ECACC cell viability assay (AID 1918964; note: potency is the fitted concentration of half-maximal effect)
# How it was run: as §1
# [14] = Quantitative High-Throughput drug screen in 47 multiple myeloma cell lines against the NCATS MIPE library collection: FR4_PLB cell viability assay (AID 1918924; note: nearly all actives have a fitted effect of over 35% in size; note: potency is the fitted concentration of half-maximal effect)
# How it was run: as §3
# [15] = target: Luciferin 4-monooxygenase (Photinus pyralis) (UniProt P08659); test: Primary firefly luciferase (FLuc) qHTS assay for identification of artifact compounds. (AID 1845220); note: nearly all actives have a fitted effect of over 60% in size
# How it was run: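 Titrated compounds were incubated 15 min at RT, protected from light, with luciferin and ATP at 10 uM; reaction started with 10 nM FLuc, luminescence imaged at 5 min, and concentration-response fitted by Hill equation.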
# [16] = Primary fluorescence-based thiol-reactive (MSTI) qHTS assay for identification of artifact compounds. (AID 1845221);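 note: thiol-reactive compounds lower the probe fluorescence signal; nearly all actives have a fitted effect of over 65% in size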
# How it was run: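 Curve-fitted percent inhibition (4-parameter Hill) derived from fluorescence, Ex 525/Em 598 nm, scaled with Acetyl-MSTI and MSTI; 1 h incubation at room temperature.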
# [17] = test system: Nanoluciferase (engineered Oplophorus gracilirostris luciferase); test: Primary Nanoluciferase (NLuc) qHTS assay for identification of artifact compounds. (AID 1845222);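 note: NLuc secreted into diluted conditioned medium of S16 cells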
# How it was run: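 qHTS format, against NLuc in S16 cell-conditioned medium. Nano-Glo substrate 1:100 was added after 15 min at room temperature. Luminescence was taken after a further 5 min.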
Structure (SMILES),Potency [1],Potency [2],Potency [3],Potency [4],Potency [5],Potency [6],Potency [7],Potency [8],Potency [9],Potency [10],Potency [11],Potency [12],Potency [13],Potency [14],Potency [15],Potency [16],outcome [17]
COc1ccc(C=Cc2cc(OC)c(OC)c(OC)c2)cc1NC(=O)[C@H](N)CO,inactive,inactive,0.0105 µM (active),0.0053 µM (active),0.0118 µM (active),0.59 µM (active),inactive,,,,,,,,,,
COc1cc(C[C@@H](CO)[C@H](CO)Cc2ccc(O)c(OC)c2)ccc1O,inactive,inactive,0.264 µM (active),inactive,9.35 µM (active),5.9 µM (active),1.18 µM (active),0.662 µM (active),4.69 µM (active),2.64 µM (active),,,,,,,
CC(Oc1ccc(O)cc1)(P(=O)(O)O)P(=O)(O)O,inactive,inactive,inactive,inactive,,,inactive,,,inactive,inactive,inactive,inactive,,,,
NC(=O)c1cccc(-c2cccc(OC(=O)NC3CCCCC3)c2)c1,inactive,inactive,inactive,inactive,inactive,,inactive,,inactive,inactive,inactive,inactive,inactive,,,,
O=S(=O)(O)CCSSCCS(=O)(=O)O,inactive,,inactive,inactive,inactive,,inactive,inactive,,inactive,inactive,inactive,,inactive,,,
Nc1nc(N)c2nc(-c3cccc(O)c3)c(-c3cccc(O)c3)nc2n1,inactive,,18.7 µM (active),20.9 µM (active),8.33 µM (active),1.32 µM (active),3.32 µM (active),5.9 µM (active),7.43 µM (active),,11.8 µM (active),3.72 µM (active),1.87 µM (active),10.5 µM (active),,,
O=c1c(O)c(-c2ccc(O)c(O)c2)oc2cc(O)ccc12,inactive,,20.9 µM (active),20.9 µM (active),,,13.2 µM (active),11.8 µM (active),10.5 µM (active),13.2 µM (active),,5.9 µM (active),,20.9 µM (active),,,
C[C@H](NCc1ccc(OCc2cccc(F)c2)cc1)C(N)=O,inactive,inactive,9.35 µM (active),7.43 µM (active),5.26 µM (active),2.64 µM (active),1.48 µM (active),,9.35 µM (active),2.96 µM (active),3.72 µM (active),6.62 µM (active),3.72 µM (active),,,,
Oc1cc2c(cc1O)C1c3ccc(O)c(O)c3OCC1(O)C2 (stereo unspecified),inactive,inactive,inactive,,inactive,,inactive,inactive,inactive,,inactive,,,,,,
CN(C)c1ccc2cc(C(=O)N[C@@H](CCCN=C(N)CCl)C(=O)NCc3ccccc3)ccc2c1,inactive,inactive,1.32 µM (active),18.7 µM (active),4.18 µM (active),,16.6 µM (active),18.7 µM (active),1.66 µM (active),11.8 µM (active),5.9 µM (active),1.32 µM (active),3.72 µM (active),,,,
CN1C(C(=O)Nc2ccccn2)=C(O)c2sc(Cl)cc2S1(=O)=O,inactive,inactive,,2.64 µM (active),inactive,,3.32 µM (active),2.96 µM (active),,3.72 µM (active),inactive,inactive,,,,,
COC(=O)[C@H](CCCN=C(N)N)NS(=O)(=O)c1ccc(C)cc1,inactive,inactive,inactive,inactive,inactive,,inactive,,inactive,,inactive,inactive,inactive,,,,
Cc1ccccc1C(=O)Nc1ccc(C(=O)N2CCCC(O)c3cc(Cl)ccc32)c(C)c1 (stereo unspecified),inactive,,20.9 µM (active),inactive,,,,inactive,,,inactive,,,,inactive,inactive,inactive
Cn1cc(-c2ccc3ncc(Cc4ccc5ncccc5c4)n3n2)cn1,inactive,,inactive,inactive,inactive,,,,14.8 µM (active),16.6 µM (active),inactive,,,inactive,inactive,inactive,inactive
Cc1cc(C(=O)NOCCO)c(Nc2ccc(I)cc2F)n(C)c1=O,inactive,inactive,inactive,,,,,,0.118 µM (active),,0.0059 µM (active),,inactive,,,,
CC(C(C)N1CC(=O)NC(=O)C1)N1CC(=O)NC(=O)C1 (stereo unspecified),inactive,inactive,inactive,,,,inactive,,0.332 µM (active),inactive,inactive,inactive,,,,,
CCCc1nc(C(C)(C)O)c(C(=O)O)n1Cc1ccc(-c2ccccc2-c2nn[nH]n2)cc1,inactive,inactive and 17.8 µM (active),,inactive,inactive,,inactive,inactive,inactive,inactive,inactive,inactive,,,,,

Structure (SMILES),Potency [1],Potency [2],Potency [3],Potency [4],Potency [5],Potency [6],Potency [7],Potency [8],Potency [9],Potency [10],Potency [11],Potency [12],Potency [13],Potency [14],Potency [15],Potency [16],outcome [17]
CC(=O)OC[C@@H]1O[C@@H](n2ccc(=O)[nH]c2=O)[C@H](OC(C)=O)[C@H]1OC(C)=O,inactive,inactive,inactive,inactive,inactive,inactive,,inactive,inactive,inactive,inactive,inactive,inactive,,,,
c1coc(CNc2ncnc3nc[nH]c23)c1,inactive,inactive,inactive,inactive,inactive,,inactive,inactive,inactive,,,inactive,,,,,
CCCCC(=O)O[C@]1(C(=O)CO)[C@@H](C)C[C@H]2[C@@H]3CCC4=CC(=O)C=C[C@]4(C)[C@@]3(F)[C@@H](O)C[C@@]21C,inactive,inactive,inactive,,,,inactive,,inactive,inactive,inactive,,,,,,
CCN(CC)CCCCNc1ncc2c(n1)N(C)C(=O)N(c1c(Cl)c(OC)cc(OC)c1Cl)C2,inactive,inactive,18.7 µM (active),,,,,,inactive,,inactive,inactive,inactive,,,,
c1ccc(CNc2nc(NCc3ccccc3)c3ccccc3n2)cc1,inactive,inactive,18.7 µM (active),,18.7 µM (active),,8.33 µM (active),7.43 µM (active),8.33 µM (active),16.6 µM (active),5.26 µM (active),4.69 µM (active),8.33 µM (active),,,,
O=C(O)CCCCC(CCSCc1ccccc1)SCc1ccccc1 (stereo unspecified),inactive,20.2 µM (active),inactive,inactive,18.7 µM (active),,inactive,,,inactive,,13.2 µM (active),,,,,
C=C[C@@H]1CN2CCC1C[C@H]2[C@H](O)c1ccnc2ccc(OC)cc12 (stereo partly specified),inactive,inactive,,,inactive,inactive,,,inactive,inactive,inactive,inactive,,,,,
Cn1cc(-c2cnn3c(N)c(Br)c([C@H]4CCCNC4)nc23)cn1,inactive,inactive,0.372 µM (active),3.32 µM (active),1.05 µM (active),0.132 µM (active),0.526 µM (active),0.743 µM (active),1.48 µM (active),1.87 µM (active),,0.372 µM (active),0.118 µM (active),,,,
C[C@@H](NCc1cc2ccccc2[nH]1)c1cccc2ccccc12,inactive,inactive,inactive,,,inactive,,,,inactive,,,,,,,
COc1ccc(Nc2nccc(NCCO)n2)cc1,inactive,inactive,inactive,inactive,inactive,,inactive,,inactive,inactive,inactive,inactive,inactive,,,,
COc1cc(OC)c(NC(=O)Nc2cc(C)on2)cc1Cl,inactive,inactive,,inactive,,,,inactive,inactive,,inactive,inactive,,,,,
CC(N[C@H]1CCCC[C@H]1NC(=O)c1ccc(Cl)cc1)c1cccc2ccccc12 (stereo partly specified),inactive,inactive,20.9 µM (active),inactive,,0.0469 µM (active),,,,,0.132 µM (active),,,,,,
Nc1cccc2c1C(=O)N(C1CCC(=O)NC1=O)C2=O (stereo unspecified),inactive,inactive,,,,,,0.0037 µM (active),,0.0935 µM (active),0.0209 µM (active),inactive,,,,,
CC(Cc1ccc(O)c(O)c1)(NN)C(=O)O (stereo unspecified),inactive,inactive,inactive,,inactive,,inactive,inactive,,,inactive,,inactive,,,,
N#Cc1c(C2CCNCC2)cc(-c2c(O)cccc2OCC2CC2)nc1N,inactive,,18.7 µM (active),,3.72 µM (active),2.64 µM (active),11.8 µM (active),16.6 µM (active),13.2 µM (active),18.7 µM (active),9.35 µM (active),,,23.5 µM (active),inactive,inactive,inactive
CC(C)NC[C@@H](C(=O)N1CCN(c2ncnc3c2[C@H](C)C[C@H]3O)CC1)c1ccc(Cl)cc1,inactive,inactive,16.6 µM (active),2.09 µM (active),,,14.8 µM (active),0.0935 µM (active),4.18 µM (active),1.66 µM (active),4.18 µM (active),,,,,,
